The record followed here is article PMC7862700, “An all-to-all approach to the identification of sequence-specific readers for epigenetic DNA modifications on cytosine”.

What all share (assay): DAPPL (digital affinity profiling via proximity ligation, sequencing); 10 mM Tris-HCl pH 7.5, 50 mM NaCl, 1 mM DTT, 4% glycerol, room temperature, 30 min; GST-TFs on glutathione beads, 16-mer random dsDNA library, 0.1% formaldehyde crosslink after washing; high values mean tight binding
What all share (conditions): protein: recombinant; tags: N-terminal GST; dsDNA, one strand shown

Assay [1] addresses T1, ELK4 (Homo sapiens, UniProt P28324-2 1-405).
T1 sequence: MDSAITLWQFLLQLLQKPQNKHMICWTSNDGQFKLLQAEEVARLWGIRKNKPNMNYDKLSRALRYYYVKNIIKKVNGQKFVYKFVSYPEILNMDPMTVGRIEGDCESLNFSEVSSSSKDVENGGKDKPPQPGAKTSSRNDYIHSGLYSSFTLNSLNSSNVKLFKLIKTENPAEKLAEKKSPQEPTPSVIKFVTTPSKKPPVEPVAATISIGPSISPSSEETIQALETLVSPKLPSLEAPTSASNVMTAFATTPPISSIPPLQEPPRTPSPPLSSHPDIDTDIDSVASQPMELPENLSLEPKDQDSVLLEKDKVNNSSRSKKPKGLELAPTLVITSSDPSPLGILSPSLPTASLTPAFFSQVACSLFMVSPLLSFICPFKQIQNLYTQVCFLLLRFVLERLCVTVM
The method, boiled down:
(§1)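 Binding signal is each hexamer's read frequency for a factor divided by its frequency in the tag-only sample. The factors were GST-fused human transcription factors from yeast, captured on glutathione beads, DNA-barcoded and pooled with that sample. Pools were incubated with 200 nmole of a random double-stranded 16-mer DNA library in Tris/NaCl/DTT/glycerol buffer at room temperature for 30 min, then washed, crosslinked with 0.1% formaldehyde, proximity-ligated with BsaI/T4 ligase (1 h, 37 °C), PCR-amplified and sequenced on an Illumina NextSeq500.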

In assay [2] the target is T2, ETV2 (Homo sapiens, UniProt O00321 1-342).
T2 sequence: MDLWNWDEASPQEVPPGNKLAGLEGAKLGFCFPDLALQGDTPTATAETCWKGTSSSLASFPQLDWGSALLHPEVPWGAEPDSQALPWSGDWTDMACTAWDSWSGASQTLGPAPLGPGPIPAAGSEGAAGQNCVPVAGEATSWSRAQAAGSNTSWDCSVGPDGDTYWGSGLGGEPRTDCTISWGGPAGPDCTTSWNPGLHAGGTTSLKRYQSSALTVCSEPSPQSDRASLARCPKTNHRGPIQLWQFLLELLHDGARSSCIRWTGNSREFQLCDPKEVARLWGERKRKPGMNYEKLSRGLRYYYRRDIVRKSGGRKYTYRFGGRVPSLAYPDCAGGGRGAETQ
The method, boiled down:
as §1

The target in assay [3] is T3, ELF3 (Homo sapiens, UniProt P78545 1-371).
T3 sequence: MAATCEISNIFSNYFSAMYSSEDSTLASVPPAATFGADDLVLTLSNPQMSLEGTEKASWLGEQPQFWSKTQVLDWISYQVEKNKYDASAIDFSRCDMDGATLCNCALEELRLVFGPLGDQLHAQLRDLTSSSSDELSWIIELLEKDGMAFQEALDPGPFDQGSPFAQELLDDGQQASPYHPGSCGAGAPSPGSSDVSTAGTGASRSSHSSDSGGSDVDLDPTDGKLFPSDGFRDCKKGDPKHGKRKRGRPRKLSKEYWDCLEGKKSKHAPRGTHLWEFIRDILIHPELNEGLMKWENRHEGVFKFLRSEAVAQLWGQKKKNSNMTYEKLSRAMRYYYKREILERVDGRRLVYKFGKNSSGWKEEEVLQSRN
The method, boiled down: as §1

In assay [4] the target is ETV1 (Homo sapiens, UniProt P50549 1-477). The method, boiled down:
as §1

For assay [5], the target named is T4, ERF (Homo sapiens, UniProt P50548 1-548).
T4 sequence: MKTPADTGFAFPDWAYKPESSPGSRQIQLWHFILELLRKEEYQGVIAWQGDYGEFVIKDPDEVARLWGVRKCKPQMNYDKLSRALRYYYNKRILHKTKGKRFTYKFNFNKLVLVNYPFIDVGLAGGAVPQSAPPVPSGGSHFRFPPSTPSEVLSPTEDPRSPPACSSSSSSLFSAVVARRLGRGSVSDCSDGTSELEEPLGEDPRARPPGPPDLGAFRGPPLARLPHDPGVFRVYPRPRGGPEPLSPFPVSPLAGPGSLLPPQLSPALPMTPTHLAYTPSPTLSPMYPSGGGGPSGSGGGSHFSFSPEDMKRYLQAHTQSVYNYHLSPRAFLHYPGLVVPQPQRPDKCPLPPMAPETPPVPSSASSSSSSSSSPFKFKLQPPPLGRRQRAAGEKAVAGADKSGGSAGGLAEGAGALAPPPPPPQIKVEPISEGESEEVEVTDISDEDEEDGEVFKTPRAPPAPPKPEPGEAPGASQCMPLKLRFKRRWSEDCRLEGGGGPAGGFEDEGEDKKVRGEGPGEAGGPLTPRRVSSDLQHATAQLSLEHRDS
The method, boiled down: as §1

Assay [6] has as its target T5, ETV3L (Homo sapiens, UniProt Q6ZN32 1-361).
T5 sequence: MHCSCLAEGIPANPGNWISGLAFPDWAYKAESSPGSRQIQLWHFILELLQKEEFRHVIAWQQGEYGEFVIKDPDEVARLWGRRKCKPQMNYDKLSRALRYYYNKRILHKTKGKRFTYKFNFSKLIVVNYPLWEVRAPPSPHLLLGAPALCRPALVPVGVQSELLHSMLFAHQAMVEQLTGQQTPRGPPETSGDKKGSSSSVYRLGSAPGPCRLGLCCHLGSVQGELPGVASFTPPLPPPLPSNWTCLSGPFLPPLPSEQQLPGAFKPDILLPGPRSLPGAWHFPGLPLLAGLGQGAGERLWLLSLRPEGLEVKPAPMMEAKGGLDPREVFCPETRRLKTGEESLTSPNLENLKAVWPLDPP
The method, boiled down:
as §1

Assay [7] has as its target T6, ETS2 (Homo sapiens, UniProt P15036 1-469).
T6 sequence: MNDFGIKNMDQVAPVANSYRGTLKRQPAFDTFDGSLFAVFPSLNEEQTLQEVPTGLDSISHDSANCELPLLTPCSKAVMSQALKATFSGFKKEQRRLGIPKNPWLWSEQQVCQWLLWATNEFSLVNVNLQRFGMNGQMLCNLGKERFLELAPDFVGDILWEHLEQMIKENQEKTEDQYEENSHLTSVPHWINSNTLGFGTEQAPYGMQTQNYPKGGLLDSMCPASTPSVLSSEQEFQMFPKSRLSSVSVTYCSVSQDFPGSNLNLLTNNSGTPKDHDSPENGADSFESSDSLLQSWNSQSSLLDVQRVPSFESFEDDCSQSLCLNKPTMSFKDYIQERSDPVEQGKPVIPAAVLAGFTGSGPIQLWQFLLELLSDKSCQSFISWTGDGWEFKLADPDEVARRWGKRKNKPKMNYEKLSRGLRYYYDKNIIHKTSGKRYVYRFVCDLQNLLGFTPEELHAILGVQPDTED
The method, boiled down: as §1

The target in assay [8] is T7, ETV7 (Homo sapiens, UniProt Q9Y603 1-341).
T7 sequence: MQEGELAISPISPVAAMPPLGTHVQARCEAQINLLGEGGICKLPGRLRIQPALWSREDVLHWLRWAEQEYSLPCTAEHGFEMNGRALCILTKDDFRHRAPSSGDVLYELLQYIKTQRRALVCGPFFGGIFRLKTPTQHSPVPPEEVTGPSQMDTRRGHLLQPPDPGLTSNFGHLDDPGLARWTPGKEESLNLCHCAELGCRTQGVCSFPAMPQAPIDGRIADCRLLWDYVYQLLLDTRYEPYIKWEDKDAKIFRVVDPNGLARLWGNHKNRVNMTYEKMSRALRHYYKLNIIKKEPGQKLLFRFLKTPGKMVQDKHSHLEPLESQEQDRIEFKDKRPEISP
The method, boiled down:
as §1

For assay [9], the target named is T8, ETV3 (Homo sapiens, UniProt P41162-2 1-143).
T8 sequence: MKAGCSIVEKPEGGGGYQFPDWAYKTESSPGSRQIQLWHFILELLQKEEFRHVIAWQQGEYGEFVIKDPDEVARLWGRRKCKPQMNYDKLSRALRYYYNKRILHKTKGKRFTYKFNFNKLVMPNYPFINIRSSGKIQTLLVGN
The method, boiled down: as §1

Assay [10] has as its target ETV6 (Homo sapiens, UniProt P41212 1-452). The method, boiled down:
as §1

Sequence of ETV1 (P50549 whole entry): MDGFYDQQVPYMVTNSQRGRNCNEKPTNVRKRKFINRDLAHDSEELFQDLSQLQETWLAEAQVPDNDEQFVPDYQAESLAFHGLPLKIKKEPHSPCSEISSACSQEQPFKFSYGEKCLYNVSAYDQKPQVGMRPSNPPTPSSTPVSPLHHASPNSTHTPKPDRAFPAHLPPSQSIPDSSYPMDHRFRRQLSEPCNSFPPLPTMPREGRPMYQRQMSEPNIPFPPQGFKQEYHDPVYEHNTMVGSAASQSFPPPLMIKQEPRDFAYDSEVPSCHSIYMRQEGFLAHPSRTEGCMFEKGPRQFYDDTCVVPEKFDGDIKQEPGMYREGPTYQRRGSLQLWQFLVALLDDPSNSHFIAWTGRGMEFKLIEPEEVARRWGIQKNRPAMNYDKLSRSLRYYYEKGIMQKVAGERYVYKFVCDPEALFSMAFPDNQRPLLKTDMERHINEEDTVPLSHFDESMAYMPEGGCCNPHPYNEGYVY
Sequence of ETV6 (P41212 whole entry): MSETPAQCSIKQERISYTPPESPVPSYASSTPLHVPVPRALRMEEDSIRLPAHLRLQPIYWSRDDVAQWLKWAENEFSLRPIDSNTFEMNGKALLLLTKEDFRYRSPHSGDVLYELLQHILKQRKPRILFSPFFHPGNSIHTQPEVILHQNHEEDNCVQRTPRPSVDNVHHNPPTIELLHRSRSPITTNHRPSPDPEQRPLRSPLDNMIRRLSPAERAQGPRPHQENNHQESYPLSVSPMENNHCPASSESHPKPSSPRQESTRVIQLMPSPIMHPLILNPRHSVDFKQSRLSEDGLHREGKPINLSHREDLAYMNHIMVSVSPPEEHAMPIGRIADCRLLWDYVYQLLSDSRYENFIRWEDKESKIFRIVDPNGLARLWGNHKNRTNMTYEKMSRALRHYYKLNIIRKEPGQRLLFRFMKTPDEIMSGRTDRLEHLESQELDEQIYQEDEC

Consider CCCAAA, for which the binding signal in [1] is 1.06 fold enrichment (6-mer frequency, TF over GST control); in assay [2] it was 1.3 fold enrichment (6-mer frequency, TF over GST control); in assay [3], 1.2 fold enrichment (6-mer frequency, TF over GST control); in [4], 1.08 fold enrichment (6-mer frequency, TF over GST control); in [5], 1.11 fold enrichment (6-mer frequency, TF over GST control); in assay [6], 1.12 fold enrichment (6-mer frequency, TF over GST control). For the same sequence, the binding signal in [7] was 1.02 fold enrichment (6-mer frequency, TF over GST control); in assay [8], 1.09 fold enrichment (6-mer frequency, TF over GST control); in assay [9] it was 1.02 fold enrichment (6-mer frequency, TF over GST control); in assay [10], 1.1 fold enrichment (6-mer frequency, TF over GST control).
